Measurements: PubChem BioAssay AID717 (Columbia University Molecular Screening Center, 2007)
In all, about 91,000 compounds went through this assay and about 40 (0.04%) were called active. Rule as the data show it: active = activation above about 37%; inactive = the rest. These entries were drawn from the full list.

Each molecule was assayed against Bifunctional epoxide hydrolase 2 (Homo sapiens) (UniProt P34913) (assay: soluble epoxide hydrolase activators, primary screen, biochemical, human sEH (AID 717)). Conditions: purified human sEH enzymatic activity, activator screen; at 2 µM; stronger effect = higher value.
Bifunctional epoxide hydrolase 2 (Homo sapiens), sequence (P34913 whole entry, looked up): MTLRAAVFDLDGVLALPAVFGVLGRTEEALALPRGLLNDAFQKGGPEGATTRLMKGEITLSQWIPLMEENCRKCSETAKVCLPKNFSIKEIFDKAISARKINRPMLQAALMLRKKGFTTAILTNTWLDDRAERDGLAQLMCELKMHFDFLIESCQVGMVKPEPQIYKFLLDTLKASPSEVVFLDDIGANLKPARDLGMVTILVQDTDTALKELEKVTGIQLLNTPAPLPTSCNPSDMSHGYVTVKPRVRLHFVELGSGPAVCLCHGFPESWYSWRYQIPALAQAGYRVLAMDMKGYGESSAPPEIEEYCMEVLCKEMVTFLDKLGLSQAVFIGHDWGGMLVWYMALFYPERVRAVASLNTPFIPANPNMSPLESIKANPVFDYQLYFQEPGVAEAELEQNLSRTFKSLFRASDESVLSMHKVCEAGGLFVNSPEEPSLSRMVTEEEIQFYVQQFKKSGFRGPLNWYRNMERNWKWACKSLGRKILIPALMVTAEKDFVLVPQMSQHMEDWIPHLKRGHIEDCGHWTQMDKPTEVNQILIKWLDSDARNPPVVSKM

activation, inactive:
CCC(=O)NC(NCC1CCCO1)C(Cl)(Cl)Cl (centres undefined) 2.5%
O=C(CCc1ccc(S(=O)(=O)N2CCOCC2)cc1)Nc1ccc2ccccc2c1 -20.5%
O=C(CCCOc1ccccc1)NCc1ccco1 -2.8%
COc1ccc(C(=O)N2CCc3cc(OC)c(OC)cc3C2c2cccc([N+](=O)[O-])c2)cc1 (centres undefined) 2.1%
Cc1cc(-c2cccs2)nc(-n2cccc2)n1 -0.3%
CCN(CC)CCNc1ccc(Cl)cc1[N+](=O)[O-] -8.3%
Cc1ccccc1NC(=O)C(C)c1ccc(-c2ccccc2)c(F)c1 (centres undefined) -9.7%
CCOc1ccc(Nc2nc(Cc3nnc(SCC(=O)NC4CCCC4)n3C)cs2)cc1 -12.4%
C=CCn1c(Cn2nnc3ccccc32)nnc1SCC(=O)N/N=C/c1cc(Br)cc(OC)c1O -14.1%
CC12c3ccccc3C(c3ccccc31)C1C(=O)N(Cc3cccnc3)C(=O)C12 (centres undefined) -9.7%
CNS(=O)(=O)c1cnccc1N1CCN(c2cccc(C)c2)CC1 -13.7%
COc1ccc(Cl)cc1NC(=O)CN(C)C(=O)CNC(=O)C12CC3CC(CC(C3)C1)C2 -13.2%
Cc1ccccc1C(=O)N1CCC(C(=O)Nc2ccc(S(=O)(=O)N(C)C(C)C)cc2)CC1 -83.3%
Nc1c(-c2ccc(F)cc2)cnc2ncnn12 -1.1%
COC(=O)c1ccc(C(=O)OC)c(NC(=S)N2CCCCC2)c1 1.5%
O=C(CSc1nc2ccccc2o1)N1c2ccccc2Sc2ccc(Cl)cc21 6.7%
Cc1ccccc1OCc1nnc(SCC(=O)N2c3ccccc3Sc3ccc(Cl)cc32)o1 1%
COc1ccc(CCNC(=O)COC(=O)c2ccc[nH]c2=O)cc1 3.2%
CC1CC(C)CN(C/C=C/c2ccccc2[N+](=O)[O-])C1 (centres undefined) -2.6%
O=C(CSCc1ccc([N+](=O)[O-])cc1)NCCSCc1ccccc1 -17.4%
O=C1c2ccccc2C(=O)c2c1cccc2N1CCN(Cc2ccccc2)CC1 33.6%
O=S(=O)(c1ccc(F)cc1)n1ccc(-c2cnc(-c3ccccc3)s2)n1 8.1%
O=c1[nH]n(-c2cccc(Cl)c2)c2ncccc12 0.8%
CC(=O)Nc1ccccc1C(=O)C(=O)Nc1ccc(F)cc1 21.4%
Cc1noc(C)c1C(=O)N(CC(=O)NC1CCCC1)Cc1ccccc1F 5.6%
COc1cccc(NC(=O)C2c3cc(OC)c(OC)cc3C(=O)N(C)C2c2cccnc2)c1 (centres undefined) 4.9%
Cc1cccc(-n2cnc(C(=O)Nc3cccnc3)c2)n1 7.2%
CC(C)C(NS(=O)(=O)c1cccs1)C(=O)Nc1nc(C(C)(C)C)cs1 (centres undefined) -6%
c1ccc2c(C[n+]3csc4ccccc43)cccc2c1 12.2%
c1ccc(-c2ccnc3nc(-n4cccc4)nn23)cc1 3.1%
COc1cccc(/C=N/NC(=O)C(=O)N2CCCC2)c1 7.2%
CC(C)CC(=O)N1CCC(O)(CS(=O)(=O)Cc2ccccc2)CC1 0.4%
NC(=O)COc1ccc(/C=N/NC(=O)C2CCCN2S(=O)(=O)c2ccc(Cl)cc2)cc1 (centres undefined) -1.2%
O=C(O)COc1ccc(-c2nccc(-c3cccs3)n2)cc1 -9.3%
O=C(CSc1ncnc2c1cnn2CCc1ccccc1)Nc1ccc(F)cc1 -20.6%
CN(C)/C=C(\C#N)C(=O)c1cccnc1Oc1ccc(F)cc1F -10.7%
Cc1ccc2c(c1)-c1c(ssc1=S)C(C)(C)N2C(=O)CN1C(=O)c2ccccc2C1=O 25.4%
Cn1nc([N+](=O)[O-])nc1Sc1ccc(C(C)(C)C)cc1 -5.2%
Cc1sc(NC(=S)NC(=O)c2cccs2)nc1-c1ccc(CC(C)C)cc1 17.5%
Cc1ccc(C)c(NC(=O)C2Cc3ccccc3CN2C(=O)OCc2ccccc2)c1 (centres undefined) 7.9%
COC(=O)c1c(-c2cccs2)csc1NC(=O)CSc1ncnc2sc(C)c(C)c12 -7%
Cc1cc([N+](=O)[O-])ccc1NCc1cccc([N+](=O)[O-])c1 2.8%
O=S(=O)(/N=C(/Nc1ccccn1)c1ccccc1)c1ccc(Cl)cc1 -19.7%
N/C(=N\OC(=O)c1cc(-c2ccccc2)nc2ccccc12)c1ccncc1 3%
Cc1cc2cc3c(N)[nH]nc3nc2cc1C -5.4%
O=C(/C=C/c1cccs1)c1cc(Cl)ccc1OC(=O)N1CCOCC1 7.4%
O=C(O)c1ccccc1NC(=S)NC(NC(=O)c1ccccc1[N+](=O)[O-])C(Cl)(Cl)Cl (centres undefined) -9.3%
Cc1c(Br)c([N+](=O)[O-])nn1C(C)C(=O)Nc1nccs1 (centres undefined) 6.6%
CN(C)/C=C/C(=O)c1ccccc1F -11.3%
COC(=O)CN(C(=S)Nc1ccc(Cl)cc1)C1CC(=O)N(c2ccc(OC)cc2)C1=O (centres undefined) -11.8%
Cc1ccc(-c2nnc(C)c(N3CC(C)OC(C)C3)n2)cc1 (centres undefined) -0.3%
COc1ccc(-c2c(C(C)=O)c(C)nc3sc4c(=O)n(-c5ccc(C)cc5)nnc4c23)cc1 -1.9%
O=C(ON=C1CCN(S(=O)(=O)c2ccccc2)CC1)c1ccc(Cl)cc1 0.1%
N#C/C(=C(/O)Cc1cccc2ccccc12)c1nc2ccccc2s1 13.6%
NS(=O)(=O)c1ccc(Nc2nc(-c3ccccc3)cs2)cc1 -4.9%
CS(=O)(=O)N(CC(=O)Nc1ccc(F)cc1F)c1cccc([N+](=O)[O-])c1 -2.8%
O=C(Nc1cc(C(F)(F)F)ccc1Cl)c1cc2nc3c(c(C(F)(F)F)n2n1)CCCC3 -7.1%
COc1ccc(/C=C2\CCCC3C2=NN(C(=O)c2scnc2C)C3c2ccc(OC)cc2)cc1 (centres undefined) 12.7%
O=C(c1ccccc1)C(Cn1cncn1)C(Sc1ccccc1)c1ccccc1 (centres undefined) 3.9%
